Sampled rows, rich in hits. Any-hit rate of the full collection: about 10%.
Six1-Eya2 inh = inhibitors of human Six1/Eya2 interaction; hit rate 0.56% among 360,000; activity change, % (concentration not given with the values); AlphaScreen GST-Six1/His-Eya2 binding, biochemical; active compounds read low; AID 651725; Q15475+O00167; in the data active = activity change below about -65%; inconclusive = mostly about -30% to -63%
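AlphaScreen with GST-Six1 and His-Eya2 (5X mix: 250 nM and 500 nM), glutathione donor and nickel acceptor beads; buffer 50 mM Tris pH 8.0, 300 mM NaCl, 1 mM TCEP; 1 h at 37 C in the dark.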
HP1b chromo inh = HP1-beta chromodomain-methylated histone interaction inhibition; AlphaScreen HP1-beta / biotin-H3K9me3 peptide binding; hit rate 0.56% among 390,000; P83916; Potency, µM (doses to about 114 µM), actives largely listed as inhibitors; note: nearly all actives have a fitted effect of over 70% in size
Target sequence (P83916 whole entry, looked up): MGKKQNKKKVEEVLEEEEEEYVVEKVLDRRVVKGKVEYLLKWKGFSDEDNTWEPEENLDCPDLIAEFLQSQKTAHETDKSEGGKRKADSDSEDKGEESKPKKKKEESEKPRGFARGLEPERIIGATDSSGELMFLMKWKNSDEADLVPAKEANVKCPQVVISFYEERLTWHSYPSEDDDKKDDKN
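AlphaScreen: HP1-beta (50 nM) preformed 30 min with biotin-H3(1-18)K9me3 peptide (50 nM) in PBS pH 7.4, 0.01% Tween-20. Compound added for 30 min at RT, then streptavidin donor/nickel chelate acceptor beads (10 ug/mL) for 30 min.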
CtBP-E1A inh = blocks the CtBP interaction with E1A; AlphaScreen GST-E1A/His-CtBP binding, 1536-well; active compounds read low; activity change, % (test concentration not listed); hit rate 0.49% among 340,000; AID 651724; in the data active = activity change below about -65%; inconclusive = mostly about -30% to -63%
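In 5 uL wells, 23 nL compound meets equimolar GST-E1A and His-CtBP (5X stock 125 nM each) for 2 h, 37 °C. Beads (5X, 50 ug/mL) then 1 h, 37 °C, dark.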
BAZ2B block = blocks human BAZ2B; AID 504333; Potency, µM (titrated, usually from 114 µM), most hits filed as inhibitors; AlphaScreen BAZ2B-H3K14Ac peptide displacement; Q9UIF8; hit rate 4.4% among 360,000; note: nearly all actives have a fitted effect of over 60% in size
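Multi-concentration screen (max 110 uM) measuring displacement of acetylated histone H3 peptide from BAZ2B by AlphaScreen, using 50 nM protein, 50 nM peptide and 10 ug/mL streptavidin donor plus Ni-chelate acceptor beads.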
G9a inh = G9a (human) methyltransferase inhibition | G9a H3K9 monomethylation, AlphaScreen, 2 h | Q96KQ7 | hit rate 8.8% among 350,000 | Potency, µM (doses to about 102 µM), most hits filed as inhibitors; note: nearly all actives have a fitted effect of over 75% in size
Target sequence (Q96KQ7 913-1193 limits assumed): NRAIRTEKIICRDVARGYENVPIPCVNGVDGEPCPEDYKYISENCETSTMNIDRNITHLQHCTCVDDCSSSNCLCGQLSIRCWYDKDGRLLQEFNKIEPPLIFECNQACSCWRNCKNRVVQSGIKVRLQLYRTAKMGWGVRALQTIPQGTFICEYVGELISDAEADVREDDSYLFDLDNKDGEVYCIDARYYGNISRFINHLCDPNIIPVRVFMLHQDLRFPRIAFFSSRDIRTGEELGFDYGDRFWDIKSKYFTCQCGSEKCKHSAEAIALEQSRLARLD
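Signal arises when biotinylated H3K9 peptide, once monomethylated, bridges streptavidin donor and antibody-captured acceptor beads. Enzyme at 20 nM was preincubated 15 min with test compounds; peptide 500 nM and SAM 20 uM then reacted for 2 h.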
JMJD2A Tudor inh = blocks the human JMJD2A Tudor domain; O75164; AlphaScreen JMJD2A-Tudor / H3K4me3 peptide binding; Potency, µM (series often up to 114 µM), hits mostly inhibitors; hit rate 4.4% among 390,000; AID 504339; note: nearly all actives have a fitted effect of over 50% in size
Numbers stand for hits; . = inactive; ? = inconclusive; / = not tested or not shown; [ ] = another dose, or the depositor's remark. Unless noted, calls come from the whole dose curve; as a rule, active = well fitted inhibition curve with a large enough effect; inconclusive = small, poorly fitted or top-dose-only effect; inactive = no such curve, though single readings can be large or run the other way.

SMILES	Six1-Eya2 inh	HP1b chromo inh	CtBP-E1A inh	BAZ2B block	G9a inh	JMJD2A Tudor inh
COCCNC(=O)c1c[nH]n2c(=O)cc(C3CCN(C(=O)OC(C)(C)C)CC3)nc12	.	.	.	.	56.2µM	.
Cc1ccc(O)c(C(=O)c2cnn(-c3ccccc3)c2)c1	.	.	.	.	.[2.33 µM]	15.8µM
O=c1cc(CSc2ccc(Cl)cc2)nc(-c2ccccc2)[nH]1	.	.	.	.	.	.
O=C(OCC#CCSc1nnc(-c2cccc3ccccc23)o1)c1cccc(F)c1	/	/	/	/	/	.
COc1ccc(C(=O)c2ccc(N3CCOCC3)cc2)c(OC)c1	.	.	.	.	25.1µM	.
CC1(CCc2ccccc2)NC(=O)N(CC(=O)O)C1=O (stereo not drawn)	.	.	.	.	.[12.7 µM]	.[11.4 µM]
S=C(Nc1ccc(Cl)cc1)c1nc2ccccc2[nH]1	-73	?	?	45µM	.	?
O=C(Nc1ccc(Cl)cc1)Nc1cc(S(=O)(=O)N2CCOCC2)ccc1N1CCCC1	.	.	.	.	40µM	.
CCCCc1nc2sc3c(SCCN(C)C)ncnc3c2c2c1CCC2	.	.	.	.	?	50.1µM
C=CCOc1ccc(/C=C2\SC(=S)N(C(C(=O)O)c3ccccc3)C2=O)cc1 (stereo not drawn)	.	.	.	?	?	?
CC(C)CCNCC(=O)NC(c1ccccc1)c1ccccc1	.	.	.	56.2µM	5.62µM	31.6µM
COc1ccc(C)cc1-n1c(-c2ccncc2)n[nH]c1=S	.	.	.	.	?	20µM
COC(=O)/C=C/c1cc(O)ccc1O	/	/	/	/	2.82µM	/
CCC1CN(C(=O)Nc2ccccc2C(F)(F)F)c2ccccc2O1 (stereo not drawn)	/	.	/	.	.	.
CCc1ccc(N(CC)C(=O)c2cc3c(=O)oc4ccc(C)cc4c3s2)cc1	/	.	/	.	.	.
Cc1ccc(-n2c(N)c(-c3nc4ccccc4n3C)sc2=S)cc1	.	?	.	?	3.5µM	?
Cc1ccc(Cl)cc1NC(=O)Nc1nnc(N2CCCC(C)C2)s1 (stereo not drawn)	/	.	/	.	.	.
Nc1ccc(C(=O)O)c(O)c1	.	.	.	.	.	.
CCOc1cc(/C=C\[N+](=O)[O-])ccc1OCC(=O)N1CCOCC1	.	.	.	.	10µM	.
Cc1ccc(S(=O)(=O)N2CCCc3cc(NS(=O)(=O)c4ccccc4)ccc32)cc1	/	.	/	.	.	.
COc1ccc(C(=O)Nc2nc3c(s2)Cc2cc(OC)ccc2-3)cc1	.	.	.	.	44.7µM	.
COc1ccccc1CNCC(=O)Nc1ccc(N(C)C)cc1	.	.	/	50µM	.[2.33 µM]	4µM
CCOC(=O)c1[nH]c(C)c(C(=O)OC)c1C	.	.	.	.	.	.
CCCCN(CCCNC(=O)c1c(C)cc(=O)oc1C)c1ccccc1	.	?	.	45µM	50µM	50µM
CC1(C)Cc2c(sc3[nH]c(=S)[nH]c(=O)c23)CO1	.	.	.	.	/	89.1µM
SMILES	Six1-Eya2 inh	HP1b chromo inh	CtBP-E1A inh	BAZ2B block	G9a inh	JMJD2A Tudor inh
Cc1ccc(Nc2nc(N)c([N+](=O)[O-])c(NCc3ccccc3)n2)cc1	.	.	.	.	.	.
COC(=O)c1ccccc1OCCCN(C)C	.	?	.	79.4µM	8.91µM	89.1µM
Cc1oc(/C=N/NS(=O)(=O)c2ccccc2)cc1Br	.	.	.	.	16µM	.
O=C(CN1CCOCC1)Nc1nc2ccc(F)cc2s1	.	.	.	.	.	.
Cc1cccc(N(C)c2nc3ccc(C)cc3n3cnnc23)c1	/	.	/	.	.	.
CC(=O)N1CCc2cc(S(=O)(=O)C(C)CC(=O)Nc3ccc(Br)c(C)c3)ccc21 (stereo not drawn)	/	.	/	.	.	.
COCCCNC(=O)Cn1nc(N2CCN(c3ccccc3)CC2)ccc1=O	/	.	/	.	.	.
COc1cc(/C=C2/SC(=O)NC2=O)ccc1OC(=O)c1ccco1	.	.	.	.	.	.
COc1cc(NC(=S)Nc2ncccc2C)cc(OC)c1OC	.	.	.	?	10µM	.
COc1ccc(C2/C=C\CN(CC(C)C)CC(=O)N2Cc2cccc(F)c2)cc1 (stereo not drawn)	.	.	.	/	31.6µM	.
COc1ccc(N2CCN(c3c(S(=O)(=O)c4ccccc4)cnc4ccc(OC)cc34)CC2)cc1	?	?	?	?	8.91µM	?
O=S(=O)(Cc1ccccc1)N(O)c1ccccc1	.	.	.	?	20µM	.
COc1cccc(C(=O)Nc2ccc(NC(=O)C3CC3)nc2)c1	.	.	.	.	40µM	.
CCn1c2ccccc2c2nnc(SCCN3CCOCC3)nc21	.	.	/	.	.[0.501 µM]	.
CC(=O)c1ccc(NCC(=O)N2CCN(S(=O)(=O)c3ccccc3)CC2)cc1	.	.	/	.	.[12.7 µM]	.
COc1cc2nc(SCC(=O)Nc3ccccc3C)n3nc(CCn4c(C)nc5ccccc54)nc3c2cc1OC	/	.	/	/	?	?
CCn1c2ccccc2c2nnc(SCC(=O)NC3CCS(=O)(=O)C3)nc21 (stereo not drawn)	.	.	.	.	39.8µM	.
COc1ccc(-c2nc3cnc(Oc4cccc(Cl)c4)nc3n(C3CC3)c2=O)cc1	/	/	/	/	.[0.501 µM]	/
COCCN(C(=O)COC(=O)COc1ccc(Cl)c(C)c1)c1c(N)n(Cc2ccccc2)c(=O)[nH]c1=O	.	.	.	.	40µM	.
CCOC(=O)c1sc(NC(=O)CN2CCN(c3ccc(OC)cc3)CC2)nc1C	.	?	?	35µM	40µM	56µM
CCc1cccc(C)c1NC(=O)c1nc2ccccc2nc1N1CCCCC1	/	.	/	.	.	.
COc1ccc(NC(=O)CC2C(=O)N(c3ccc(OC)cc3)C(=O)N2C2CCCCC2)cc1 (stereo not drawn)	/	.	/	.	?	.
CC(=O)N1CCc2c(sc(NC(=O)CS(=O)(=O)c3ccc(F)cc3)c2C(N)=O)C1	.	.	.	.	50µM	.
Cc1ccc(NS(=O)(=O)c2cc3c(cc2/C=C/c2ccccc2)NC(=O)CO3)cc1C	/	/	/	/	/	.

Bioassay records deposited in PubChem by National Center for Advancing Translational Sciences (NCATS).
